Active and inactive are the calls of the source. Unless noted, how the calls were made is not given here.

Experiment [1] can be described thus: resazurin metabolic signal in HepG2 cells – cell-based, resazurin fluorescence, 24 h, PK04 Diversity Set, profiling panel (AID 1172). Further: test concentration not given here. To be noted: HepG2 viability, higher = more signal. (In general: Resazurin is reduced to fluorescent resorufin, in cell work by metabolically active cells.)
A short description of experiment [2]: budding yeast growth changes without added modifier – OD600, strain BY4716, 24 h, basal condition, primary screen (AID 1173). To be noted: S. cerevisiae BY4716 growth, OD600, 24 h; higher = more signal, called active from +8 up or from −8 down.
Experiment [3] in a line: viability profiling in MM1S myeloma cells – cell-based, resazurin fluorescence, basal, 24 h, PK04 Diversity Set, profiling panel (AID 1174). Further: test concentration not given here. The settings on record: higher = more signal, called active from +8 up or from −8 down.
The target in experiment [4] is Dihydroorotate dehydrogenase (quinone), mitochondrial (Plasmodium falciparum (isolate 3D7)) (UniProt Q08210). In words: inhibition of P. falciparum DHODH – biochemical, C-terminal His tag, absorbance 600 nm, primary screen (AID 1175).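 Further: recombinant parasite enzyme with a five histidine tag at its C terminus; test concentration not given here.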 To be noted: PfDHODH enzyme, DCIP absorbance 600 nm; higher = more signal, called active from +8 up or from −8 down.
Sequence of Dihydroorotate dehydrogenase (quinone), mitochondrial (Plasmodium falciparum (isolate 3D7)) (Q08210 whole entry, looked up): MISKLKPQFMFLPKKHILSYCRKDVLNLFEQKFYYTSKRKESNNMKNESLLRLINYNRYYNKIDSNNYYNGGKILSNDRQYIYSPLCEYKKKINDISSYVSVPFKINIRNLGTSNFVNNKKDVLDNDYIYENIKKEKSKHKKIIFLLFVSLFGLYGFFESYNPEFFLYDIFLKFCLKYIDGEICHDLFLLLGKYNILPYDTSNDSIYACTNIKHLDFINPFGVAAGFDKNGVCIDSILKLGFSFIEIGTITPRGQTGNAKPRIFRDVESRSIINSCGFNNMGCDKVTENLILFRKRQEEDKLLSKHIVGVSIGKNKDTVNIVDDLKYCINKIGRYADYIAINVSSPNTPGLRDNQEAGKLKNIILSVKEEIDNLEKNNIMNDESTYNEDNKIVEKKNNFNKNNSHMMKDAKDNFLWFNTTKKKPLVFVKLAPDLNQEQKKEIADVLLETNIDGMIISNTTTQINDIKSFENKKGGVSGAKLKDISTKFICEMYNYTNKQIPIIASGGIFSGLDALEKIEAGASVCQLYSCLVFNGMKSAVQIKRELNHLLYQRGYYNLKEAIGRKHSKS
Experiment [5] in a line: inhibition of PAO1 biofilm formation – strain PAO1, LB-PBS medium, absorbance 600 nm, primary screen (AID 1176). Further: test concentration not given here. To be noted: P. aeruginosa PAO1 growth/biofilm, A600, 12 h; higher = more signal.
Experiment [6] is described as follows: growth modulation of vineyard yeast isolate – strain RM11-1a, OD600, basal, 24 h, primary screen (AID 1177).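 Further: cultures grown under basal conditions with no added stressor; test concentration not given here.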 The settings on record: S. cerevisiae RM11-1a growth, OD600, 24 h; higher = more signal, called active from +8 up or from −8 down.
The nature of experiment [7]: growth of efflux-deficient E. coli DRC39 – strain DRC39, OD650, 24 h, E. coli filamentation inducers, primary screen (AID 1178).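 Further: growth measured as culture turbidity by optical density at 650 nm; test concentration not given here.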 The settings on record: E. coli DRC39 acrAB, higher = more signal, called active from +8 up or from −8 down.
Experiment [8] can be described thus: growth of efflux-deficient E. coli DRC39 – strain DRC39, OD650, 48 h, E. coli filamentation inducers, primary screen (AID 1179).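 Further: screen aims at cell division blockers that make cells filament.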 The settings on record: E. coli DRC39 delta-acrAB growth, higher = more signal, called active from +8 up or from −8 down.
A short description of experiment [9]: viability profiling in RPMI8226 myeloma cells – cell-based, resazurin fluorescence, basal, 24 h, PK04 Diversity Set, profiling panel (AID 1180).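 Further: RPMI8826 multiple myeloma cell line at 5000 cells per well; test concentration not given here.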 The settings on record: higher = more signal.
Experiment [10] concerns the target E3 ubiquitin-protein ligase XIAP (Homo sapiens) (UniProt P98170). As to the kind of experiment: small molecules binding XIAP protein – biophysical, small-molecule microarray, fluorescence 635 nm, primary screen (AID 1181).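 Further: score merges 667 nm emission and signal to noise over triplicate slides.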 To be noted: higher = more signal.

Sequence of E3 ubiquitin-protein ligase XIAP (Homo sapiens) (P98170 whole entry, looked up): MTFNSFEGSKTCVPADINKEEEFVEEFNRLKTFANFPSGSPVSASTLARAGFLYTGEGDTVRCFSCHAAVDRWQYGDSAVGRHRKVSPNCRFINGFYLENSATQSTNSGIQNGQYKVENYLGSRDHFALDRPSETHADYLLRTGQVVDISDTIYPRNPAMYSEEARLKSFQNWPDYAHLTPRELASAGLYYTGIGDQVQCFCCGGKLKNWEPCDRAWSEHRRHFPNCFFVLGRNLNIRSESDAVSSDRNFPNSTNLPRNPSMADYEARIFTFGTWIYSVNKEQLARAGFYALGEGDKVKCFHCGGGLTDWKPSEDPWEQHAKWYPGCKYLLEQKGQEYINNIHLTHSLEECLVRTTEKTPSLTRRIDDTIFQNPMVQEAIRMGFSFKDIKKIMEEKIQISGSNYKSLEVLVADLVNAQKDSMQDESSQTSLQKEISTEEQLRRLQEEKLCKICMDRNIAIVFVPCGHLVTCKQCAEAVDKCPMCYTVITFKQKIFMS

Turning to `CCOC(=O)C[C@H]1[C@H](OC(=O)c2cc3ccccc3oc2=O)[C@@H](NC(=O)C2CCCCC2)c2cc(OCCCO)ccc2N1C(=O)c1ccccc1`, the z-score in experiment [1] was -0.687; in [2] it was -0.797 (inactive); in experiment [3] it was 0.0797 (inactive); in experiment [5], -0.259 (inactive); in experiment [6] it was -0.403 (inactive); in experiment [7], 1.65 (inactive). Besides, the z-score in experiment [8] is 0.612 (inactive); in [9], 0.285. Besides, the results for the composite z-score in [4] and in experiment [10] were -2.85 (inactive) and -0.214, respectively.

As for `C[C@]1(C(=O)NC2CC2)c2ccccc2C(=O)N(Cc2cc(C(F)(F)F)cc(C(F)(F)F)c2)[C@H]1c1ccc(CO)cc1`, the z-score in experiment [1] is 0.546; in [2], -0.66 (inactive); in experiment [3], 0.43 (inactive); in experiment [5], -0.506 (inactive); in experiment [6] it was 0.558 (inactive); in experiment [7] it was 1.11 (inactive). The z-score in experiment [8] is 0.833 (inactive); in experiment [9], 0.367. In addition, the composite z-score in experiment [4] was 0.262 (inactive); in experiment [10], -0.0646.

For the molecule `COC(=O)C=C(CC(O)c1cccc(Cl)c1)OC` (stereo not given), the z-score in experiment [1] was -0.0421; in experiment [2] it was -11.9 (active); in experiment [3], 0.427 (inactive); in experiment [5], -1.07 (inactive); in [6], -1.85 (inactive); in [7], -0.246 (inactive). Besides, the z-score in experiment [8] was 0.861 (inactive); in experiment [9], -0.219. Besides, the composite z-score in [4] is -1 (inactive); in experiment [10] it was -0.169.

As to `O=C1OCCC/C=C\[C@H]2OC34C=CCN(Cc5ccccc5)C(=O)[C@H]3N(CCCCCCO)C(=O)[C@@H]4C12` (stereo not given in full), the z-score in [1] was 0.493; in experiment [2], -0.908 (inactive); in experiment [3] it was -0.549 (inactive); in experiment [5] it was -0.497 (inactive); in [6] it was 0.692 (inactive); in experiment [7], 1.23 (inactive). Moreover, the values for the z-score in experiment [8] and in experiment [9] were 1.58 (inactive) and 0.809, respectively. Also, the composite z-score was -0.0805 (inactive) in experiment [4] and -0.15 in experiment [10].

As for `COc1ccc([Si](C)(C)[C@@H]2[C@@H](CCO)O[C@]3(C(=O)N(Cc4ccc(N5C(=O)COc6ccccc65)cc4)c4ccccc43)[C@H]2C)cc1`, the z-score in [1] is -1.59; in [2], 1.54 (inactive); in experiment [3], -2.01 (inactive); in experiment [5] it was 2.5 (inactive); in experiment [6], 4.73 (inactive); in experiment [7], -0.238 (inactive). For the same molecule, the z-score in experiment [8] is -0.639 (inactive); in experiment [9], -3.64. For the same molecule, the composite z-score in experiment [4] is -0.0524 (inactive); in [10], -0.0559.

As for `CCCCN1CC=CC23O[C@@H]4/C=C\CCC(C)OC(=O)C4[C@H]2C(=O)N(CCCCCO)[C@@H]3C1=O` (stereo not given in full), the z-score in experiment [1] was 0.389; in experiment [2], 0.0305 (inactive); in experiment [3], 0.96 (inactive); in experiment [5] it was 0.646 (inactive); in [6] it was -0.0125 (inactive); in [7] it was 0.511 (inactive). Moreover, the z-score is 0.35 (inactive) in experiment [8] and 0.05 in experiment [9]. Also, the composite z-score in experiment [4] is 0.18 (inactive); in experiment [10], -0.0436.

As to `COC(=O)[C@@]1(Cc2ccc(OC)cc2)[C@H]2c3cc(C(=O)N4CCCC4)n(Cc4ccsc4Br)c3C[C@H]2CN1C(=O)c1ccccc1`, the z-score in experiment [1] is -1.78; in [2] it was 0.567 (inactive); in experiment [3] it was -8.06 (active); in [5] it was 0.576 (inactive); in experiment [6], -0.0289 (inactive); in experiment [7] it was -0.0187 (inactive). Besides, the z-score in experiment [8] is 0.126 (inactive); in experiment [9], -4.31. Further, the figures for the composite z-score in experiment [4] and in [10] were 0.276 (inactive) and 0.244, respectively.

On to `CC(C)c1ccc(NN2C(C(O)c3cc(C(F)(F)F)cc(C(F)(F)F)c3)C=CC3C(=O)N(c4ccccc4)C(=O)C32)cc1` (stereo not given), for which the z-score in experiment [1] is -2.42; in experiment [2] it was -1.33 (inactive); in [3], -3.12 (inactive); in experiment [5], 1.18 (inactive); in experiment [6] it was 1.79 (inactive); in experiment [7] it was -0.447 (inactive). The z-score is -0.729 (inactive) in experiment [8] and -5.25 in experiment [9]. For the same molecule, the figures for the composite z-score in experiment [4] and in [10] were 0.643 (inactive) and 0.0813, respectively.

On to `CC(=O)n1cc(C(O)C2C=CC3C(=O)N(C)C(=O)C3N2Nc2ccccc2)c2ccccc21` (stereo not given), for which the z-score in experiment [1] is 0.362; in experiment [2] it was 0.125 (inactive); in experiment [3], -1.2 (inactive); in experiment [5], 1.07 (inactive); in experiment [6], 0.135 (inactive); in experiment [7], -0.321 (inactive). Besides, the z-score in experiment [8] is -0.306 (inactive); in [9] it was -1.11. The composite z-score in experiment [4] is 0.0365 (inactive); in [10] it was 0.229.

Turning to `CCN(CC)c1ccc(N2CC=CC34O[C@@H]5/C=C\CCCOC(=O)C5[C@H]3C(=O)N(CCO)[C@@H]4C2=O)cc1` (stereo not given in full), the z-score in experiment [1] was -1.46; in experiment [2] it was 0.245 (inactive); in experiment [3], -0.0391 (inactive); in experiment [5] it was -0.606 (inactive); in experiment [6], 0.747 (inactive); in experiment [7] it was -1.16 (inactive). Also, the figures for the z-score in [8] and in experiment [9] were -1.26 (inactive) and 0.547, respectively. In addition, the composite z-score in experiment [4] is 0.174 (inactive); in experiment [10], 0.56.

As to `CC(C)N1C(=O)[C@@]2(Cc3ccccc31)c1ccccc1C(=O)N(C1CCCCC1)[C@H]2c1ccc(CO)cc1`, the z-score in [1] is 2.02; in [2] it was -0.536 (inactive); in experiment [3], 0.843 (inactive); in [5] it was -0.255 (inactive); in experiment [6], -0.719 (inactive); in experiment [7], 0.589 (inactive). Moreover, the figures for the z-score in [8] and in experiment [9] were 0.443 (inactive) and 0.917, respectively. Also, the composite z-score is -18.9 (active) in [4] and -0.209 in [10].

In the case of `CN(C)CCCC[C@@H]1NC(=O)[C@H]2C[C@@H](C(=O)NCCCCCNC(=O)CS)[C@@H](c3cccc(OCCO)c3)N2C1=O`, the z-score in experiment [1] was 0.373; in [2], -0.646 (inactive); in experiment [3], -0.212 (inactive); in experiment [5] it was 0.643 (inactive); in experiment [6], -0.569 (inactive); in experiment [7], -0.197 (inactive). The values for the z-score in [8] and in experiment [9] were -0.32 (inactive) and -0.421, respectively. Moreover, the composite z-score in experiment [4] was -0.286 (inactive); in experiment [10], -0.244.

The record behind these values is PubChem BioAssay.
